Compound activity: PubChem BioAssay, The Scripps Research Institute Molecular Screening Center
Rows were chosen to be rich in hits. Some 2.3% of all compounds tested hit in one or more screens of this group.
M1 PAM parental: counter-screen for M1 PAMs: effect in parental CHO-K1 cells; AID 602247; hit rate 0.02% among 360,000; activation, % at 3 µM; ATP EC20, Fluo-8 calcium fluorescence; 0% at ATP EC20, 100% at ATP max;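 active = activation above the run cutoff, the mean activation of all test compounds plus 3 SD, cut at about 40% in these data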;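 note: peak over basal fluorescence ratio in a 140 s read after ATP addition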
M1 PAM: human CHRM1 positive allosteric modulation; activation, % at 3 µM; hit rate 0.088% among 360,000; P11229; CHO-K1 hM1, Fluo-8 calcium fluorescence, ACh EC20; 0% = ACh EC20, 100% = maximal ACh; in the data active = activation above about 19%, passing the limit was not always enough
Target sequence (P11229 whole entry, looked up): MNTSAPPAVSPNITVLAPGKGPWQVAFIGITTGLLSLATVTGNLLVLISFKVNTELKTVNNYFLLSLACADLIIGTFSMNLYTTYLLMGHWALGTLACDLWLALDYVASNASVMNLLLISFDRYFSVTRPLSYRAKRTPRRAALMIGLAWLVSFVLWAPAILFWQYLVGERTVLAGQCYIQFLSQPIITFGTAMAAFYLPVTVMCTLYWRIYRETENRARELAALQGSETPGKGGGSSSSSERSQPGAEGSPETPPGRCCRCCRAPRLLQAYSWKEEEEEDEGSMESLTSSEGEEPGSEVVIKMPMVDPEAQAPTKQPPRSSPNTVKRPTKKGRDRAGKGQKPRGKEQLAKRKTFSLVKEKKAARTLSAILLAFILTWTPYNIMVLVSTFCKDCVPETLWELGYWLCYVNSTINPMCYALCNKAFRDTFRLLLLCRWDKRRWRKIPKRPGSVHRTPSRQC
CHRM1 agonist: activates human CHRM1 receptor | P11229 | CHO-K1 hM1, Fluo-8 calcium fluorescence, agonist mode; 0% DMSO, 100% acetylcholine EC100 | activation, % at 3 µM | hit rate 0.33% among 360,000;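 active = activation above the run's mean compound activation plus 3 SD, cut at about 16% in these data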;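 note: peak over basal fluorescence ratio within a 140 s kinetic read after compound addition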
M1 antag: human CHRM1 antagonism | P11229 | CHO-K1 hM1, Fluo-8 calcium fluorescence, ACh EC80 antagonist | inhibition, % at 3 µM | hit rate 1.3% among 360,000 | AID 588852;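 active = percent inhibition above its own plate's cutoff, namely the mean of that plate's compound wells plus 3 SD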;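 note: peak over basal fluorescence ratio during 140 s after agonist addition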
CHO-K1 Ca ag: M1 agonist counterscreen hit in parental CHO-K1 cells. Fluo-8 calcium fluorescence; scaled to maximal ATP response, vehicle zero. activation, % at 3 µM. hit rate 0.48% among 360,000. AID 602248; in the data active = activation above about 15%;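 note: untransfected CHO-K1 host cells lacking M1 receptor as counterscreen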
CHO-K1 Ca antag: nonselective inhibitor or artifact in parental CHO-K1 cells; AID 602250; inhibition, % at 3 µM; ATP-induced calcium, Fluo-8 fluorescence; hit rate 0.6% among 360,000;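 active = inhibition above a per-plate cutoff, the plate's mean sample inhibition plus 3 SD, cut at about 24% in these data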
A number is an active result; i = inactive; nt = not tested or not shown.

SMILES	M1 PAM parental	M1 PAM	CHRM1 agonist	M1 antag	CHO-K1 Ca ag	CHO-K1 Ca antag
Cc1cc(C)c2c(=O)[nH]c(SCC(=O)N3CCOCC3)nc2n1	i	i	i	i	16.9	i
Cc1ccc(OCC(=O)OCC(=O)Nc2sccc2C(N)=O)cc1C	i	i	i	i	i	33
O=C(COC(=O)C12CC3CC(CC(O)(C3)C1)C2)Nc1ccc(Cl)cc1F	i	i	i	i	i	i
CC(=O)Nc1ccc(S(=O)(=O)N2CCSc3ccccc32)cc1	i	i	i	i	i	i
COc1ccccc1C(CNC(=O)c1cccc(NS(=O)(=O)c2ccc(C)c(F)c2)c1)N(C)C (stereo unspecified)	i	i	i	85.0	i	i
COc1ccc(S(=O)(=O)Nc2ccccc2C(=O)Nc2nc(-c3ccc(F)cc3)cs2)cc1OC	i	i	i	i	i	33
Cc1ccc(Nc2nnns2)cc1	i	i	i	i	i	i
C=CCN([C@H](C(=O)OC)C(C)C)S(=O)(=O)CCNCc1ccccc1	i	i	i	i	i	i
CC(C)CN1CCC(=O)N(CCSc2ccccc2)CC1	i	i	34.4	i	i	i
CCOc1ccc(N2CC(O)=C(c3nc4ccccc4c(=O)[nH]3)C2=N)cc1	i	i	i	i	i	i
CCOC(=O)CSc1cc(C)nc2ccc(OC)cc12	i	i	i	i	i	24.2
COc1cccc(NC(=O)COC(=O)CCn2c(C)csc2=O)c1	i	i	i	i	i	i
Cc1[nH]c2ccccc2c1/C=N/Nc1ccc([N+](=O)[O-])cc1	i	i	16.0	35.0	20.6	33.5
O=C(CCNS(=O)(=O)c1cccc2nsnc12)N1CCN(c2ccccn2)CC1	i	i	i	89.4	i	i
COc1ccccc1CNC(=O)C1CCCC1	i	i	i	i	i	i
CN1CCN(C=Nc2nc3ccccc3nc2N2CCCC2)CC1	i	i	i	34.2	i	i
CN(CC1CCCN(CCc2cccc(C(F)(F)F)c2)C1)C(=O)c1cc2ccccc2o1 (stereo unspecified)	i	i	i	52	i	i
CCCCNc1c(-c2ccc(OC)c(Sc3ccc(OC)cc3)c2)nc2cnccn12	i	i	i	i	i	i
COc1ccc(CCN(C)C(=O)c2cc(-c3ccccc3)nc3ccc(C)cc23)cc1OC	i	i	i	i	i	i
C=CCn1c(O)c(C=Nc2ccccc2)sc1=S	i	i	i	i	i	29
Cc1cc(NC(=O)CN2C(=O)NC(C)(c3ccc(OC(F)F)cc3)C2=O)no1 (stereo unspecified)	i	i	17	i	i	i
COC(=O)c1ccc2nc(NC(=O)COC(=O)CSc3nc(C)cc(C)n3)sc2c1	i	i	i	i	15	i
Cc1ccccc1CN1CCN(C(=O)c2ccc(F)cc2)CC1	i	i	i	i	i	i
CN1CCN(C(=O)c2ccc(COc3ccc(C(C)(C)C)cc3)o2)CC1	i	i	i	38.9	i	i
COc1cc(C(=O)OCC(=O)Nc2sccc2C(N)=O)cc(OC)c1OC	i	i	i	i	i	i
SMILES	M1 PAM parental	M1 PAM	CHRM1 agonist	M1 antag	CHO-K1 Ca ag	CHO-K1 Ca antag
Cc1cc(S(=O)(=O)Nc2ccc(C(=O)NCc3ccncc3)cc2)ccc1F	i	i	i	i	i	i
Clc1ccccc1OCCN1CCC(Cc2ccccc2)CC1	i	i	i	30	i	i
CC1(C)CC(=O)c2c(O)cc(OCc3ccc(Br)cc3)cc2O1	i	i	i	i	i	i
CC(C)(C)NS(=O)(=O)c1cc(C(=O)Nc2sccc2C#N)ccc1Cl	i	i	i	i	23	i
CSc1nsc(SC)c1C(=O)OCC(F)(F)F	i	24	i	i	i	i
O=C(Nc1ccccc1N1CCOCC1)c1ccc(S(=O)(=O)NCc2ccco2)cc1	i	i	i	i	i	i
Cc1cc(Cl)ccc1NC(=S)NCc1ccc(Cl)cc1	i	i	i	i	i	i
COc1cccc(C(=O)NC(=S)Nc2ccc(N3CCCC3)cc2)c1	i	i	i	i	i	i
CCOC(=O)c1ccc(NC(=O)C(=O)NCCc2ccc(OC)cc2)cc1	i	i	i	i	i	i
CC(OC(=O)C1CCCCC1)C(=O)Nc1cccc([N+](=O)[O-])c1 (stereo unspecified)	i	i	i	i	i	i
CN(CC(=O)NCC(=O)Nc1ccc(F)cc1)CC(=O)Nc1ccc(Cl)c(C(F)(F)F)c1	i	i	i	i	i	i
CCCCn1nnnc1C(c1ccccc1)N1CCN(c2cc(C)ccc2C)CC1 (stereo unspecified)	i	nt	nt	nt	i	i
CC1(c2ccc3c(c2)OCCO3)NC(=O)N(CC(=O)Nc2c(F)cccc2F)C1=O (stereo unspecified)	i	i	i	i	i	i
CCCCNC(=S)N/N=C1\C(=O)c2cccc3cccc1c23	i	i	i	i	i	24.6
CN1C[C@@H]2C(c3ccc(Cl)nc3)C3(c4ccccc4)CC2(C3)[C@H]1c1ccccc1 (stereo partly specified)	i	i	i	84	i	i
COC(=O)c1ccc(CSc2nnc(NC(=O)C3CCCO3)s2)cc1 (stereo unspecified)	i	i	i	i	i	i
O=C1NC(Cc2ccccc2)c2nc3cc(Cl)ccc3c(=O)n2-c2ncccc21 (stereo unspecified)	i	i	i	i	i	i
Cc1ccc(S(=O)(=O)CC(c2ccccc2)N2CCCCC2)cc1 (stereo unspecified)	i	i	i	i	i	26.9
CC(NCc1cc(Br)ccc1OCC(=O)NCc1ccccc1)c1ccccc1 (stereo unspecified)	i	i	i	i	i	i
Cc1c(O)cc2c(c1O)C(=O)CC(c1ccccc1)O2 (stereo unspecified)	i	i	58	102	26	85
O=C(COC(=O)COc1ccccc1)NCc1ccccc1	i	i	i	i	18.9	i
CCn1c2ccccc2c2nc3ccccc3nc21	i	i	i	i	i	i
